Screening results (PubChem BioAssay)
Compounds with a hit are over-represented: about 1.9% of the library has one in this group of screens.
HTT prom inh = Primary qHTS for Identification of Small Molecule Inhibitors of Huntingtin Promoter Activity; HEK293 HTT promoter firefly luciferase reporter, 24 h; Potency, µM (highest dose often 57.5 µM), usual class: inhibitors; hit rate 0.93% among 48,000; AID 1508623, 2021; note: nearly all actives have a fitted effect of over 50% in size
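HEK293 cells carrying firefly luciferase reporters were seeded at 2,500 per well in Opti-MEM and cultured for 24 h. They were then treated with compounds at up to 57.5 uM final for 24 h at 37 degrees C before Dual-Glo luminescence readout.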
p53null 39C kill = qHTS Screen for Compounds that Selectively Target Cancer Cells with p53 Mutations: Cytotoxicity of p53 Null Cells at the Nonpermissive Temperature; AID 904, 2007; H1299 p53-null (neo) cells, 39C, ATPlite viability, 24 h; hit rate 0.97% among 55,000; Potency, µM (doses to about 46.1 µM), most hits filed as cytotoxic; note: nearly all actives have a fitted effect of over 50% in size
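Luminescent ATP signal reported cell survival after H1299 lines (neo, p53 null; or p53 A138V) received up to 46 uM compound and 24 hr incubation at 39C.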
p53null 32C tox = qHTS Screen for Compounds that Selectively Target Cancer Cells with p53 Mutations: Cytotoxicity of p53 Null Cells at the Permissive Temperature; Potency, µM (doses to about 46.1 µM), usual class: cytotoxic; hit rate 0.62% among 55,000; H1299-neo p53 null cells, ATP luminescence, 24 h, 32C; AID 903, 2007; note: nearly all actives have a fitted effect of over 55% in size
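ATP-content luminescence in p53-null H1299-neo cells after 24 h compound exposure (up to 46 uM) at 32C permissive temperature; 0% and 100% killing set by DMSO and 100 uM tamoxifen; Hill-equation AC50.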
HTT-AS promoter = Primary qHTS for Identification of Small Molecule Activators of Huntingtin-Antisense Promoter Activity. HEK293 HTT-AS promoter firefly luciferase reporter, 24 h; response scale: percent change from vehicle, -100% = no light. Potency, µM (titrated, usually from 57.5 µM), usual class: activators. hit rate 0.24% among 48,000. AID 1508624, 2021; note: nearly all actives have a fitted effect of over 55% in size
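Firefly luciferase signal from promoter-reporter HEK293 cells was scaled between vehicle (0%) and zero RLU (-100%). Compounds were tested at final concentrations of up to 57.5 uM over 24 h at 37 degrees C. PTC124 at 50 uM final served as control inhibitor.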
Each line names hits and unclear results; the compound was inactive in the other large screens. Calls come from the whole dose curve; as a rule, active = well fitted curve in the direction sought with a large enough effect; inconclusive = small, poorly fitted or top-dose-only effect, or another doubt; inactive = no such curve, though single readings can be large; an effect the other way counts as inactive or inconclusive.

COc1ccc(OCC(O)Cn2c(=N)n(CCN3CCCCC3)c3ccccc32)cc1 (stereo unspecified)	p53null 39C kill inconclusive
CN(C)CC[C@H](CSc1ccccc1)Nc1ccc(S(=O)(=O)NC(=O)c2ccc(N3CCN(Cc4ccccc4-c4ccc(Cl)cc4)CC3)cc2)cc1[N+](=O)[O-]	none (no result: p53null 39C kill, p53null 32C tox)
Fc1ccc(CN2CCc3nc(N4CCN(c5ccccc5F)CC4)ncc3C2)c(F)c1	none
CCOC(=O)C1=C(CN2CCN(c3ccc(C)cc3C)CC2)NC(=O)NC1c1ccc(OC)cc1 (stereo unspecified)	HTT prom inh 28.2µM
O=S(=O)(c1cccc(Cl)c1)n1c(/C=C/c2ccccc2Cl)nc2ccccc21	p53null 39C kill 2.82µM, p53null 32C tox 1.26µM, HTT-AS promoter inconclusive
COc1ccc(-c2nc(CSc3nc4ncccc4[nH]3)c(C)o2)cc1OC	none
CSc1ccc(/C=C/c2nc3ccccc3n2S(=O)(=O)c2cccc(Cl)c2)cc1	HTT prom inh inconclusive, p53null 39C kill 3.98µM, p53null 32C tox 3.16µM
CNC(=O)Nc1ccc(-c2nc(N3CC4CCC(C3)O4)c3cnn(C4CCC5(CC4)OCCO5)c3n2)cc1	none (no result: p53null 39C kill, p53null 32C tox)
Nc1c(C(=O)c2ccccc2)sc(Nc2ccc(Cl)c(Cl)c2)c1C(=O)Nc1ccccc1	HTT prom inh 28µM
COc1ccc(OC)c(-c2nnc3ccc(-c4ccc(OC)c(O[C@@H]5CCOC5)c4)nn23)c1	HTT prom inh inconclusive (no result: p53null 39C kill, p53null 32C tox)
O=C(/C(C=Nc1ccc(Br)cc1)=C(/O)c1ccco1)C(F)(F)F	p53null 39C kill inconclusive, p53null 32C tox 5µM (no result: HTT prom inh, HTT-AS promoter)
Cc1ccc(/C=C/c2nc3ccccc3n2S(=O)(=O)c2ccc(Br)cc2)cc1	p53null 32C tox 6.31µM, HTT-AS promoter inconclusive
Cc1ccc(-n2ncc(C(=O)NCCN3CCCC3)c2C2CCN(C(=O)OC(C)(C)C)CC2)cc1	none
CCOC(=O)c1ccc(Nc2nc3nonc3nc2Nc2cccc(C)c2C)cc1	HTT prom inh 2.2µM, p53null 39C kill inconclusive
O=C(NCc1ccccc1)c1csc(Nc2ccncn2)n1	none (no result: p53null 39C kill, p53null 32C tox)
NC(=NCCCCCCN=C(N)N=C(N)Nc1ccc(Cl)cc1)N=C(N)Nc1ccc(Cl)cc1	none (no result: p53null 39C kill, p53null 32C tox)
Cc1ccc(C(=O)Nc2nnc(SCC(=O)N3CCCc4ccccc43)s2)cc1	p53null 32C tox 1.3µM (no result: HTT prom inh, p53null 39C kill, HTT-AS promoter)
COc1ccc2sc(N(Cc3cccnc3)C(=O)c3ccc4c(c3)OCCO4)nc2c1	HTT prom inh 11µM
CCCOc1ccc2c(c1)CC[C@@H]1[C@@H]2CC[C@]2(C)C(OC)CC[C@@H]12 (stereo partly specified)	none (no result: p53null 39C kill, p53null 32C tox)
O=C(/C=C/Nc1ccc(F)c(F)c1)c1cccs1	none (no result: HTT prom inh, p53null 32C tox, HTT-AS promoter)
CC(=O)c1ccc(N2CCN(C(=O)Nc3ccc(C(C)C)cc3)CC2)cc1	HTT prom inh 22.4µM, p53null 39C kill inconclusive
CCC(C)S(=O)(=O)c1oc(-c2ccc(F)cc2)nc1S(=O)(=O)c1ccc(F)cc1 (stereo unspecified)	HTT prom inh inconclusive, p53null 32C tox 25µM
CC(C)(O)[C@H]1CC[C@@](C)([C@H]2[C@@H](O)C[C@@]3(C)[C@@H]4C[C@H](O[C@@H]5O[C@H](CO)[C@@H](O)[C@H](O)[C@@H]5O)[C@H]5C(C)(C)[C@@H](O[C@@H]6OC[C@@H](O)[C@H](O)[C@@H]6O)CC[C@@]56C[C@@]46CC[C@]23C)O1	none (no result: p53null 39C kill, p53null 32C tox)
CCN(CC)c1ccc(-c2nc(-c3ccccn3)no2)cc1[N+](=O)[O-]	HTT prom inh inconclusive
O=C(COCCOCCOCC(=O)Nc1c(I)cc(I)c(C(=O)O)c1I)Nc1c(I)cc(I)c(C(=O)O)c1I	none (no result: p53null 39C kill, p53null 32C tox)
C=C(C)C(=O)OCC(O)CO (stereo unspecified)	none (no result: p53null 39C kill, p53null 32C tox)
CN1[C@H]2CC[C@H]1CC(OC(=O)c1c[nH]c3ccccc13)C2 (stereo partly specified)	none (no result: p53null 39C kill, p53null 32C tox)
Cc1ccc(-n2ncc3c(N4CCCCCC4)ncnc32)cc1C	HTT prom inh inconclusive, p53null 32C tox 10µM
COc1ccc(CCC(=O)c2c(O)cc(O[C@@H]3O[C@H](CO)[C@@H](O)[C@H](O)[C@@H]3O[C@@H]3O[C@@H](C)[C@H](O)[C@@H](O)[C@@H]3O)cc2O)cc1O	HTT prom inh inconclusive (no result: p53null 39C kill, p53null 32C tox)
COc1cc(NC(=O)c2cc(-c3ccc(Cl)c(Cl)c3)on2)cc(OC)c1OC	p53null 39C kill 25.1µM, p53null 32C tox inconclusive (no result: HTT prom inh, HTT-AS promoter)
Cc1cc(C)c2c(N)c(C(=O)Nc3ncc(C)s3)sc2n1	p53null 39C kill 1µM, p53null 32C tox 0.89µM (no result: HTT prom inh, HTT-AS promoter)
COC(=O)c1ccc(NS(=O)(=O)c2ccc3[nH]c4c(c3c2)CCCCC4)cc1	HTT prom inh inconclusive, p53null 39C kill 16µM
Cc1ccc(C(=O)Oc2ccc(C(O)CNC(C)(C)C)cc2OC(=O)c2ccc(C)cc2)cc1 (stereo unspecified)	none (no result: p53null 39C kill, p53null 32C tox)
CCOc1ccc(CNC(=O)c2ccccc2NC(=O)c2nsc3ccccc23)cc1	p53null 39C kill 13µM
Cc1ccc(-c2onc(C)c2C)cc1S(=O)(=O)N1CCOc2ccc(Cl)cc21	HTT prom inh inconclusive
